# Source: PubChem BioAssay (NCATS)
# “And” between values parts separate entries of the source, which are not always exact repeats. Equal values may be shown once. A number with no mark means an inactive call. Records with an inconclusive call do not appear. Entries that show only a call come without a potency. The source made the active and inactive calls. Unless noted, calls follow the shape of the full dose curve.
# Legend:
# [1] = target: Glucocorticoid receptor (Homo sapiens) (UniProt P04150); assay: qHTS assay for small molecule agonists of glucocorticoid receptor signaling (AID 588532; active = well fitted curve in the direction sought with a large enough effect in the signal ratio, with a control signal flat; the % refers to the signal ratio); details: HeLa MMTV-bla, beta-lactamase ratio, agonist, 18 h; hits give high values; percent of dexamethasone control, DMSO zero
# Procedure, shortened: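 HeLa GRE-bla reporter cells; 18 h compound exposure at 37 C; 2 h CCF4 loading at room temperature; fluorescence at 460 and 530 nm; EC50 by Hill equation.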
# [2] = target: Ubiquitin carboxyl-terminal hydrolase 1 (Homo sapiens) (UniProt O94782); assay: Inhibitors of USP1/UAF1: Pilot qHTS (AID 504865; active = well fitted inhibition curve with a large enough effect;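 also: rhodamine fluorescence freed from ubiquitin-rhodamine substrate followed over time; top concentration of the series differs between compounds; nearly all actives have a fitted effect of over 35% in size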); details: purified USP1/UAF1, Ub-rhodamine cleavage fluorescence; series mostly up to 114 µM
# Procedure, shortened: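 In 50mM HEPES pH 7.8 containing 0.5mM EDTA, 1mM TCEP, 0.1 mg/ml BSA and 0.01% Tween-20, 1nM USP1/UAF1 is exposed to compound for 15 min, then Ub-Rho (150nM final) is added and fluorescence is read over time.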
# [3] = target: Estrogen receptor (Homo sapiens) (UniProt P03372); assay: qHTS assay for small molecule antagonists of estrogen receptor alpha signaling (AID 588513; active = well fitted curve in the direction sought with a large enough effect in the signal ratio, with a control signal flat, not every such curve was filed as active; the % refers to the signal ratio); details: ER-alpha-UAS-bla HEK293, beta-lactamase ratio, antagonist mode; series mostly up to 76.9 µM
# Procedure, shortened: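 Fluorescence from CCF4 substrate after 2 h at room temperature gave reporter activity; cells had been exposed to compound and 0.5nM 17-beta-estradiol for 18 h at 37 C. Hill-equation fitting yielded IC50 and maximal response.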
# [4] = target: Estrogen receptor (Homo sapiens) (UniProt P03372); assay: qHTS assay for small molecule agonists of estrogen receptor alpha signaling (AID 588514); details: ER-alpha-UAS-bla HEK293, beta-lactamase ratio, 18 h; series mostly up to 76.8 µM; also: nearly all actives have a fitted effect of over 70% in size; also: potency is read from the fitted curve at half-maximal effect
# Procedure, shortened: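 ER-alpha-UAS-bla GripTite HEK 293 cells in medium with 2% charcoal/dextran-treated FBS were treated with compound titrations at 37 C for 18 hrs; beta-lactamase reporter read by CCF4 fluorescence after 2 hrs at RT.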
# [5] = target: Glucocorticoid receptor (Homo sapiens) (UniProt P04150); assay: qHTS assay for small molecule antagonists of glucocorticoid receptor signaling (AID 588533; active = well fitted inhibition curve with a large enough effect in the signal ratio, with a control signal flat, not every such curve was filed as active; the % refers to the signal ratio;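 also: cells stimulated with 2 nM dexamethasone as agonist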; also: potency is read from the fitted curve at half-maximal effect); details: HeLa MMTV-bla, GRE beta-lactamase ratio, antagonist mode, 18 h; series mostly up to 76.8 µM
# Procedure, shortened: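 Antagonist-mode qHTS: compound titrations added to GRE-bla HeLa cells, then dexamethasone 2 nM final; 18 h, 37 C. CCF4 FRET fluorescence normalized to dexamethasone and DMSO; IC50 from Hill fit.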
# [6] = target: Peroxisome proliferator-activated receptor delta (Homo sapiens) (UniProt Q03181); assay: qHTS assay for small molecule agonists of peroxisome proliferator-activated receptor delta signaling (AID 588534); details: HEK293T PPARdelta-UAS-bla, beta-lactamase ratio, 18 h; series mostly up to 76.7 µM
# Procedure, shortened: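 Cell-based beta-lactamase reporter assay run in agonist mode: cells seeded and incubated 5 hrs at 37 C, compounds added and incubated 18 hrs at 37 C. CCF4 dye fluorescence read after 2 hrs at RT; EC50 and efficacy from Hill fits.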
# [7] = target: Androgen receptor (Homo sapiens) (UniProt P10275); assay: qHTS assay for small molecule agonists of androgen receptor signaling (AID 588515; active = well fitted curve in the direction sought with a large enough effect in the signal ratio, with a control signal flat; the % refers to the signal ratio); details: AR-UAS-bla HEK293, beta-lactamase ratio, agonist 16 h; hits give high values
# Procedure, shortened: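 EC50 and efficacy came from Hill fits of titrations (up to 92 uM) normalized to 30 nM R1881 as 100% and DMSO as 0%. Compound exposure was 16 h at 37 C on AR-UAS-bla HEK293 cells, with a 405/460/530 nm CCF4 fluorescence read.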
# [8] = target: Androgen receptor (Homo sapiens) (UniProt P10275); assay: qHTS assay for small molecule antagonists of androgen receptor signaling (AID 588516; active = well fitted curve in the direction sought with a large enough effect in the signal ratio, with a control signal flat, not every such curve was filed as active; the % refers to the signal ratio); details: AR-UAS-bla HEK293, beta-lactamase ratio, antagonist mode, 16 h; series mostly up to 76.8 µM
# Procedure, shortened: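 Cells were plated and incubated 5 h, compounds added in titration, then R1881 (10 nM final) as agonist. After 16 h at 37 C, CCF4 substrate was loaded for 2 h at room temperature and fluorescence measured.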
# [9] = target: Bile acid receptor (Homo sapiens) (UniProt Q96RI1); assay: qHTS assay for small molecule antagonists of farnesoid X receptor signaling (AID 588526); details: HEK293T FXR-UAS-bla, beta-lactamase ratio, antagonist mode; series mostly up to 76.7 µM; also: potency is read from the fitted curve at half-maximal effect
# Procedure, shortened: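 Antagonist mode: titrated compounds tested against chenodeoxycholic acid stimulation (normalized to 50 uM CDCA and DMSO) in GeneBLAzer HEK293T cells for 16 h. Beta-lactamase read by CCF4 fluorescence; IC50 from Hill fits.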
# [10] = target: Bile acid receptor (Homo sapiens) (UniProt Q96RI1); assay: qHTS assay for small molecule agonists of farnesoid X receptor signaling (AID 588527); details: HEK293T FXR-UAS-bla, beta-lactamase ratio, 16 h; hits give high values
# Procedure, shortened: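 FXR-UAS-bla HEK293T, 10% dialyzed FBS; cpds up to 92 uM titration, 16 h 37 C; CCF4 dye 2 h RT; fluorescence. Normalized to chenodeoxycholic acid 100 uM (100%) and DMSO (0%); Hill fit gives EC50, efficacy.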
# [11] = target: DNA dC->dU-editing enzyme APOBEC-3G (Homo sapiens) (UniProt Q9HC16); assay: qHTS for inhibitors of Vif-A3G interactions: Validation (AID 588379; active = well fitted inhibition curve with a large enough effect); details: Vif-A3G protein interaction assay; series mostly up to 46.1 µM
# Procedure, shortened: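 HeLa cells stably expressing Vif and A3G-eYFP, 700 cells/well, incubated overnight at 37 deg C, then exposed to compound overnight at 37 deg C. Inhibition of Vif-mediated degradation read as increased yellow fluorescence (Ex 488/Em 500-530) by laser-scanning cytometry.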
# Chain of Peroxisome proliferator-activated receptor delta (Homo sapiens) (Q03181 whole entry, looked up): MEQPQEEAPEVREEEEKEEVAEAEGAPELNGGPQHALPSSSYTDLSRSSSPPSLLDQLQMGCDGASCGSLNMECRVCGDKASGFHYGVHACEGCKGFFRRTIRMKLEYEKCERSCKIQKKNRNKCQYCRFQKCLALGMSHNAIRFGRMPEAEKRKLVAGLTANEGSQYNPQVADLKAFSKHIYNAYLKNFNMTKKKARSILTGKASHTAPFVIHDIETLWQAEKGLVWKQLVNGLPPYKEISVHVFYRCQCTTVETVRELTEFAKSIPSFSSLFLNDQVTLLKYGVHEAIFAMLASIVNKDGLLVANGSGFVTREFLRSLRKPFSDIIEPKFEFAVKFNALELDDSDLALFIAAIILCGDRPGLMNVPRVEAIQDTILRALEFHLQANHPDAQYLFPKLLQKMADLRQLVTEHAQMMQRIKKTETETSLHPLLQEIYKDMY
# Chain of Androgen receptor (Homo sapiens) (P10275 whole entry, looked up): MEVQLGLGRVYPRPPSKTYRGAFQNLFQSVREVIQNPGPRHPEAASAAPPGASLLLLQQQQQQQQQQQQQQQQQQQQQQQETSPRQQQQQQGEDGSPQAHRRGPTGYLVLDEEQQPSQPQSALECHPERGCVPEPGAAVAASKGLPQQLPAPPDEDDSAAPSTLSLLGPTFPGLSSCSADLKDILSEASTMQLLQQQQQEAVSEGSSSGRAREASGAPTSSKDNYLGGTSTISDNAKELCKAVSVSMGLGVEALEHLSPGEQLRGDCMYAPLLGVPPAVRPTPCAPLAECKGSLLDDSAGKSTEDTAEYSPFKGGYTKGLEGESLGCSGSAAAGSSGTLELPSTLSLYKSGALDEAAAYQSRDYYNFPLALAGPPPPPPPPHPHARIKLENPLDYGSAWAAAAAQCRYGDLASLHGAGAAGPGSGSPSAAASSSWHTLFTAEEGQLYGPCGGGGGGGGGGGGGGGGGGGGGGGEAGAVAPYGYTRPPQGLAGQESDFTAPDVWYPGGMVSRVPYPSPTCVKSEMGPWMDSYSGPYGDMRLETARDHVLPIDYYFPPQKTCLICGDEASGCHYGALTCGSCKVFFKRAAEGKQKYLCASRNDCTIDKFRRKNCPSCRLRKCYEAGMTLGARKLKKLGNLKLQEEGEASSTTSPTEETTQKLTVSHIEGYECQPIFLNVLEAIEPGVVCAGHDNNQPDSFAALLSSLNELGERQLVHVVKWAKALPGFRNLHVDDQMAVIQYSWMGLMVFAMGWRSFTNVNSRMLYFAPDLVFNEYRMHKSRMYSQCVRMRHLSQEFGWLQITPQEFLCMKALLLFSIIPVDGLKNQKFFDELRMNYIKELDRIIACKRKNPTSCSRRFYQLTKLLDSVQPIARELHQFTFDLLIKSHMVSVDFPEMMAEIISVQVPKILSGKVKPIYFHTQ
# Chain of DNA dC->dU-editing enzyme APOBEC-3G (Homo sapiens) (Q9HC16 whole entry, looked up): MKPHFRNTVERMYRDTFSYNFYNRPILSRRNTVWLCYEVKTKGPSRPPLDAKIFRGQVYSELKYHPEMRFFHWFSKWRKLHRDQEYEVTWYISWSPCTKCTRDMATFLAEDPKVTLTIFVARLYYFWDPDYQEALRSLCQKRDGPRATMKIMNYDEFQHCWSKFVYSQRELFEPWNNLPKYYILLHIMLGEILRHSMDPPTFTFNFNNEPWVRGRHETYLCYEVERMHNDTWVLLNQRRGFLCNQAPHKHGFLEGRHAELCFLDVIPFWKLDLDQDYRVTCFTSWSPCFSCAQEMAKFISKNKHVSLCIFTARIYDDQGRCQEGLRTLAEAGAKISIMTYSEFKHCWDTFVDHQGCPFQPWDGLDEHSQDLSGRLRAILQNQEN
# Chain of Glucocorticoid receptor (Homo sapiens) (P04150 whole entry, looked up): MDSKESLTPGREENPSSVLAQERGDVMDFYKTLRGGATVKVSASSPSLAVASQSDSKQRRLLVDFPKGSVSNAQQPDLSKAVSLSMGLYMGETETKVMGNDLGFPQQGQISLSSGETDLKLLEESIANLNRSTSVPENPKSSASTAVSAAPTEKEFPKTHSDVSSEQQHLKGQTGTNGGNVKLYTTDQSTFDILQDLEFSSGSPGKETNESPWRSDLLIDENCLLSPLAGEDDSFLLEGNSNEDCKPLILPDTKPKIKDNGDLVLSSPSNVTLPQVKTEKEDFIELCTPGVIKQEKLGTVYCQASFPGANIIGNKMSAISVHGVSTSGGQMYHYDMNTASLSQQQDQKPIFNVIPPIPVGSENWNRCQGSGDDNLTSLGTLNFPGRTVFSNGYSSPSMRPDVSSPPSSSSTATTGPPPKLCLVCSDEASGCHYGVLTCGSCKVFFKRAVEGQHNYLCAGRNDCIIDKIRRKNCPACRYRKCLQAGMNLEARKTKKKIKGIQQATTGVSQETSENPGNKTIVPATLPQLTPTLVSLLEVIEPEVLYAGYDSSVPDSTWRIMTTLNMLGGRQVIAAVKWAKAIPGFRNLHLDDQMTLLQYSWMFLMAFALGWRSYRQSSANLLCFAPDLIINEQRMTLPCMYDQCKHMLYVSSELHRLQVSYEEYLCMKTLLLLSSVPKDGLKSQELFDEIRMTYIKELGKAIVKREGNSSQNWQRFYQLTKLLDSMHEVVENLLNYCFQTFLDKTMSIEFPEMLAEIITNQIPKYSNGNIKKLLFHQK
# Chain of Estrogen receptor (Homo sapiens) (P03372 whole entry, looked up): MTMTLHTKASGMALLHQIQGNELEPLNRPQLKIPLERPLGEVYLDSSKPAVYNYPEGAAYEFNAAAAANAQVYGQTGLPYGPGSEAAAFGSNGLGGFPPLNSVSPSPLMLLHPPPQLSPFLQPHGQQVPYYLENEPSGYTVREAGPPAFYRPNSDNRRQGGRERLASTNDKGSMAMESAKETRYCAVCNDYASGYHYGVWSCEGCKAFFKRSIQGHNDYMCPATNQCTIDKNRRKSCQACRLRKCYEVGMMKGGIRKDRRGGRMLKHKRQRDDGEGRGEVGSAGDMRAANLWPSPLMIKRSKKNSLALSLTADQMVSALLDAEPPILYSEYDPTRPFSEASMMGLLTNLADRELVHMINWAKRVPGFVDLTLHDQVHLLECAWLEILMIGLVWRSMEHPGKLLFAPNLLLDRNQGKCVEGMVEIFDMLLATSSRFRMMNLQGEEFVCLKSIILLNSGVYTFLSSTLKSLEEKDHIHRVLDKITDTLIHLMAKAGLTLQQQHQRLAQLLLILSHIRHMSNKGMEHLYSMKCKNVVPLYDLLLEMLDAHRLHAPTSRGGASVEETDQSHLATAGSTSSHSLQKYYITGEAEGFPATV
# Chain of Bile acid receptor (Homo sapiens) (Q96RI1 whole entry, looked up): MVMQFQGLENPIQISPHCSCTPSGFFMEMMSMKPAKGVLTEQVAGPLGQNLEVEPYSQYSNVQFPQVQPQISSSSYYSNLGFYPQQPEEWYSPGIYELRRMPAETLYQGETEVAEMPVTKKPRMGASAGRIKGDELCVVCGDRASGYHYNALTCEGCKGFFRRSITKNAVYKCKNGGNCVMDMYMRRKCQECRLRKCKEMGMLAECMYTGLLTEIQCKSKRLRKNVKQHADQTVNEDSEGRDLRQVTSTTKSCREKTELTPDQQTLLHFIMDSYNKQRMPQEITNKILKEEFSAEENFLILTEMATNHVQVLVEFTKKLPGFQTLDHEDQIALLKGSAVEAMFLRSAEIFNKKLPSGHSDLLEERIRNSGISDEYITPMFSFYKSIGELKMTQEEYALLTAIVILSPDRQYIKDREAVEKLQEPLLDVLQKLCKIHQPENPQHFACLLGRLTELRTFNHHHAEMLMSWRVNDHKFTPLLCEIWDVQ
# Chain of Ubiquitin carboxyl-terminal hydrolase 1 (Homo sapiens) (O94782 whole entry, looked up): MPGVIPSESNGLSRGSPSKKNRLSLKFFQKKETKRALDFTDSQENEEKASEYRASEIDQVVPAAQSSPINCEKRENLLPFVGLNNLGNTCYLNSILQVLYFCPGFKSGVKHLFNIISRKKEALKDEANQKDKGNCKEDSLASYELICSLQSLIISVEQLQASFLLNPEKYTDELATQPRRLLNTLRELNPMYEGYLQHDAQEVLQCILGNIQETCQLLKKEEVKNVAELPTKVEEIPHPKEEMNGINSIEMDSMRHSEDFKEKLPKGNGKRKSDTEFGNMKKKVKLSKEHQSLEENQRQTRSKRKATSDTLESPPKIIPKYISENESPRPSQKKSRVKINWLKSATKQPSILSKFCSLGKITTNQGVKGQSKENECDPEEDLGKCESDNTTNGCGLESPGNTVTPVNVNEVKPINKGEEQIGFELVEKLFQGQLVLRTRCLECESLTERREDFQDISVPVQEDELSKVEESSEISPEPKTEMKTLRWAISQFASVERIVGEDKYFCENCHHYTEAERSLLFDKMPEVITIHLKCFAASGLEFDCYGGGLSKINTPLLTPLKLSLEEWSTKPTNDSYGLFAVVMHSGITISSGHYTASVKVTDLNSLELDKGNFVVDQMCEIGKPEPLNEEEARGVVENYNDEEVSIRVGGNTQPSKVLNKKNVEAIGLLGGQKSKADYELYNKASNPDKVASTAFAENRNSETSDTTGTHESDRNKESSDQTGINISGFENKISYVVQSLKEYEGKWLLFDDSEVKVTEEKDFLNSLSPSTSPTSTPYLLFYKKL
compound,measurement,setting,value
CN(C)CCC=C1c2ccccc2CCc2ccccc21,activation,[1],-8.68%
CC(COc1ccccc1)N(CCCl)Cc1ccccc1 (stereo not drawn),activation,[1],-12.9%
Oc1ccccc1-c1ccccc1,Potency,[2],inactive
same,outcome,[3],inactive
same,Potency,[4],inactive
c1ccc2c(c1)Nc1ccccc1S2,outcome,[3],inactive
same,Potency,[4],inactive
CCCC1CCCCN1 (stereo not drawn),Potency,[2],inactive
COc1cc([C@@H]2c3cc4c(cc3[C@H](O)[C@H]3COC(=O)[C@H]23)OCO4)cc(OC)c1OC,Potency,[2],inactive
CCOP(=S)(OCC)Oc1cc(C)nc(C(C)C)n1,activation,[1],-2.71%
same,Potency,[5],inactive
same,outcome,[6],inactive
CC(C)(C)CC(C)(C)c1ccc(O)cc1,activation,[7],2.26%
same,outcome,[8],inactive
same,Potency,[9],inactive
same,activation,[10],3.19%
same,activation,[1],4.7%
COC1=CC(=O)C[C@@H](C)[C@]12Oc1c(Cl)c(OC)cc(OC)c1C2=O,activation,[10],0.423%
CN(C)/N=N/c1nc[nH]c1C(N)=O,activation,[10],-3.3%
C[C@]12CCC(=O)C(O)=C1CC[C@@H]1[C@@H]2CC[C@]2(C)C(=O)CC[C@@H]12,outcome,[3],inactive
same,activation,[1],2.34%
same,Potency,[5],inactive
C#CCN(C)[C@H](C)Cc1ccccc1,Potency,[2],inactive
same,outcome,[11],inactive
CS(=O)c1ccc(-c2nc(-c3ccc(F)cc3)c(-c3ccncc3)[nH]2)cc1 (stereo not drawn),Potency,[2],inactive
N[C@@H](Cc1ccc(N(CCCl)CCCl)cc1)C(=O)O,Potency,[9],39800 nM (active)
same,activation,[10],0.124%
same,activation,[1],7.11% and 5.34%
same,Potency,[5],inactive
Nc1cc(-c2ccncc2)c[nH]c1=O,outcome,[6],inactive
Clc1ccc(COC(Cn2ccnc2)c2ccc(Cl)cc2Cl)cc1 (stereo not drawn),Potency,[4],inactive
same,activation,[10],9.99%
same,activation,[1],9.41%
O=c1oc2ccccc2c(O)c1C(CC(O)c1ccc(-c2ccc(Br)cc2)cc1)c1ccccc1 (stereo not drawn),activation,[10],-8.03%
CCCc1cc(=O)[nH]c(=S)[nH]1,outcome,[6],inactive
C[C@H]1O[C@@H](O[C@H]2[C@@H](O)C[C@H](O[C@H]3[C@@H](O)C[C@H](O[C@H]4CC[C@@]5(C)[C@H](CC[C@@H]6[C@@H]5CC[C@]5(C)[C@@H](C7=CC(=O)OC7)CC[C@]65O)C4)O[C@@H]3C)O[C@@H]2C)C[C@H](O)[C@@H]1O,activation,[10],-2.75%
same,activation,[1],-14.2%
same,Potency,[5],355 nM (active)
Nc1ccc(O)c(C(=O)O)c1,activation,[10],-5.01% and -0.178%
Cc1ccc(C)c(OCCCC(C)(C)C(=O)O)c1,activation,[10],-2.62% and -0.135%
CC[C@H](C)C(=O)O[C@H]1C[C@@H](C)C=C2C=C[C@H](C)[C@H](CC[C@@H]3C[C@@H](O)CC(=O)O3)[C@H]21,activation,[10],-3.65%
Cc1cc(SCc2sc(-c3ccc(C(F)(F)F)c(F)c3)nc2C)ccc1OCC(=O)O,Potency,[9],inactive
same,activation,[10],-2.28%
Oc1cccc2cccnc12,Potency,[2],inactive
same,activation,[10],-3.45% and -4.35%
same,outcome,[6],inactive
CCCCOCCOCCOCc1cc2c(cc1CCC)OCO2,activation,[10],1.08% and -5.21%
Oc1ccc(Cl)cc1Cc1ccccc1,activation,[7],-12.3%
same,outcome,[8],inactive
same,activation,[1],-0.163% and -0.754%
same,Potency,[5],inactive
C[C@]12C/C(=C/O)C(=O)C[C@@H]1CC[C@@H]1[C@@H]2CC[C@@]2(C)[C@H]1CC[C@]2(C)O,Potency,[2],inactive
same,Potency,[4],562 nM (active)
same,activation,[10],1.58%
same,activation,[1],-7.95%
Cc1ccnc2c1NC(=O)c1cccnc1N2C1CC1,activation,[10],5.2%
same,outcome,[6],inactive
COC1(CS(=O)c2ccccc2)CCN(CCc2c[nH]c3ccc(F)cc23)CC1 (stereo not drawn),Potency,[2],inactive
same,outcome,[11],inactive
CCCN(CCC)S(=O)(=O)c1ccc(C(=O)O)cc1,activation,[10],-0.735% and 0.243%
NP(N)(=O)NC(=O)c1ccc(F)cc1,Potency,[2],inactive
same,outcome,[11],inactive
CN(C)CCN(C)CCc1ccc(Cl)c(Cl)c1,Potency,[2],inactive
same,outcome,[11],inactive
C=C1CC[C@@]2(O)[C@H]3Cc4ccc(O)c5c4[C@@]2(CCN3CC2CC2)[C@H]1O5,Potency,[2],inactive
O=C(NC(O)C(Cl)(Cl)Cl)NC(O)C(Cl)(Cl)Cl (stereo not drawn),Potency,[2],inactive
NC(=Nc1ccccc1)Nc1ccccc1,outcome,[3],inactive
same,activation,[10],-1.85% and 0.0042%
same,activation,[1],-8.4%
same,outcome,[6],inactive
CCc1nc(N)nc(N)c1-c1ccc(Cl)cc1,activation,[10],-5.01% and -3.58%
Oc1cc(Cl)ccc1Oc1ccc(Cl)cc1Cl,Potency,[2],inactive
same,activation,[1],-14.4%
same,outcome,[6],inactive
C#C[C@]1(O)CC[C@H]2[C@@H]3CCC4=Cc5oncc5C[C@]4(C)[C@H]3CC[C@@]21C,activation,[10],-1.05%
OCCOc1ccccc1,Potency,[2],inactive
same,outcome,[3],inactive
same,Potency,[4],inactive
same,Potency,[9],inactive
same,activation,[10],0.0237% and -6.3% and -0.639%
same,activation,[1],0.307% and -9.57% and -3.52%
same,Potency,[5],inactive
OCCOCCN1CCN(C(c2ccccc2)c2ccc(Cl)cc2)CC1 (stereo not drawn),outcome,[6],inactive
